Screen size: about 5,500 compounds; about 2,000 (36%) were called active. About 18% were inconclusive and are not listed. Rule as the data show it: active = normalized growth mostly below about 0.91 (no sharp cut-off); inconclusive = no clear call, values can overlap the other calls; inactive = mostly above about 0.92. The list shows a part of the results.
Assay: chemical genetic growth profiling, strain panel (AID 1159580);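 also: tested at 20 µM; growth read once vehicle control cultures reached saturation at 30 °C; 1 = growth at the plate median or of vehicle wells; lower values mean less growth of the strain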
Conditions: growth OD

Measured: normalized growth

Cc1c(N(C)C)c(=O)n(-c2ccccc2)n1C
inactive: S. cerevisiae deletion strains, locus YKL009W, strain mrt4, hits give low values 0.984 | S. cerevisiae deletion strains, locus YKL068W, hits give low values 0.991 | S. cerevisiae deletion strains, locus YKL085W, strain MDH1 (second series), hits give low values 0.985 | S. cerevisiae deletion strains, locus YKL085W, strain MDH1, hits give low values 0.985 | S. cerevisiae deletion strains, locus YKL160W, strain elf1, hits give low values 0.988 | S. cerevisiae deletion strains, locus YKL190W, strain CNB1, hits give low values 0.988 | S. cerevisiae deletion strains, locus YKR001C, strain vps1, hits give low values 1 | S. cerevisiae deletion strains, locus YKR026C, strain gcn3, hits give low values 0.992 | S. cerevisiae deletion strains, locus YKR091W, strain srl3, hits give low values 0.976 | S. cerevisiae deletion strains, locus YLL001W, strain dnm1, hits give low values 0.972 | S. cerevisiae deletion strains, locus YLL026W, hits give low values 0.973 | S. cerevisiae deletion strains, locus YLL041C, strain sdh2, hits give low values 0.992 | S. cerevisiae deletion strains, locus YLR027C, strain aat2, hits give low values 0.97 | S. cerevisiae deletion strains, locus YLR039C, strain RIC1, hits give low values 0.983 | S. cerevisiae deletion strains, locus YLR058C, strain SHM2, hits give low values 0.997 | S. cerevisiae deletion strains, locus YLR102C, strain apc9, hits give low values 0.992 | S. cerevisiae deletion strains, locus YLR113W, strain HOG1, hits give low values 1.03 | S. cerevisiae deletion strains, locus YLR221C, strain rsa3, hits give low values 1.06 | S. cerevisiae deletion strains, locus YLR258W, strain gsy2, hits give low values 0.985 | S. cerevisiae deletion strains, locus YLR262C, strain YPT6 (second series), hits give low values 0.971 | S. cerevisiae deletion strains, locus YLR262C, strain YPT6, hits give low values 0.972 | S. cerevisiae deletion strains, locus YLR268W, strain sec22, hits give low values 0.963 | S. cerevisiae deletion strains, locus YLR320W, strain mms22, hits give low values 0.994 | S. cerevisiae deletion strains, locus YLR330W, strain CHS5, hits give low values 0.989 | S. cerevisiae deletion strains, locus YLR342W, strain FKS1 (second series), hits give low values 1.05 | S. cerevisiae deletion strains, locus YLR342W, strain FKS1, hits give low values 0.961 | S. cerevisiae deletion strains, locus YLR357W, strain rsc2, hits give low values 0.935 | S. cerevisiae deletion strains, locus YLR370C, strain arc18, hits give low values 0.984 | S. cerevisiae deletion strains, locus YLR371W, strain rom2, hits give low values 0.991 | S. cerevisiae deletion strains, locus YLR384C, strain iki3, hits give low values 0.991 | S. cerevisiae deletion strains, locus YLR418C, strain cdc73, hits give low values 1.03 | S. cerevisiae deletion strains, locus YML016C, strain PPZ1, hits give low values 1 | S. cerevisiae deletion strains, locus YML032C, strain rad52, hits give low values 0.967 | S. cerevisiae deletion strains, locus YML120C, strain ndi1, hits give low values 0.993 | S. cerevisiae deletion strains, locus YML124C, strain tub3, hits give low values 0.997 | S. cerevisiae deletion strains, locus YMR058W, strain fet3, hits give low values 1.01 | S. cerevisiae deletion strains, locus YMR078C, strain ctf18, hits give low values 0.985 | S. cerevisiae deletion strains, locus YMR125W, strain sto1, hits give low values 0.989 | S. cerevisiae deletion strains, locus YMR129W, hits give low values 0.991 | S. cerevisiae deletion strains, locus YMR205C, strain PFK2, hits give low values 0.991 | S. cerevisiae deletion strains, locus YMR223W, strain ubp8, hits give low values 1.02 | S. cerevisiae deletion strains, locus YMR231W, strain pep5, hits give low values 0.978 | S. cerevisiae deletion strains, locus YMR263W, strain SAP30, hits give low values 0.989 | S. cerevisiae deletion strains, locus YMR307W, strain GAS1, hits give low values 1.08 | S. cerevisiae deletion strains, locus YNL067W, strain RPL9B, hits give low values 0.978 | S. cerevisiae deletion strains, locus YNL071W, strain lat1, hits give low values 1 | S. cerevisiae deletion strains, locus YNL128W, strain TEP1, hits give low values 0.983 | S. cerevisiae deletion strains, locus YNL153C, strain GIM3, hits give low values 0.985 | S. cerevisiae deletion strains, locus YNL183C, strain NPR1, hits give low values 0.988 | S. cerevisiae deletion strains, locus YNL209W, strain ssb2, hits give low values 1.01 | S. cerevisiae deletion strains, locus YNL233W, strain BNI4, hits give low values 0.986 | S. cerevisiae deletion strains, locus YNL248C, strain rpa49, hits give low values 1 | S. cerevisiae deletion strains, locus YNL250W, strain rad50, hits give low values 0.972 | S. cerevisiae deletion strains, locus YNL271C, strain bni1, hits give low values 0.966 | S. cerevisiae deletion strains, locus YNL298W, strain CLA4, hits give low values 1 | S. cerevisiae deletion strains, locus YNL307C, strain MCK1, hits give low values 0.996 | S. cerevisiae deletion strains, locus YNL322C, strain KRE1 (second series), hits give low values 0.975 | S. cerevisiae deletion strains, locus YNL322C, strain KRE1, hits give low values 0.991 | S. cerevisiae deletion strains, locus YNR049C, strain mso1, hits give low values 0.996 | S. cerevisiae deletion strains, locus YNR052C, strain pop2, hits give low values 0.993 | S. cerevisiae deletion strains, locus YOL006C, strain TOP1, hits give low values 0.978 | S. cerevisiae deletion strains, locus YOL012C, strain htz1 2 | S. cerevisiae deletion strains, locus YOL147C, strain pex11, hits give low values 0.985 | S. cerevisiae deletion strains, locus YOR001W, strain rrp6, hits give low values 0.971 | S. cerevisiae deletion strains, locus YOR061W, strain CKA2, hits give low values 0.995 | S. cerevisiae deletion strains, locus YOR069W, strain VPS5, hits give low values 1 | S. cerevisiae deletion strains, locus YOR070C, strain gyp1, hits give low values 0.999 | S. cerevisiae deletion strains, locus YOR080W, strain dia2, hits give low values 0.98 | S. cerevisiae deletion strains, locus YOR083W, strain WHI5, hits give low values 0.956 | S. cerevisiae deletion strains, locus YOR106W, strain vam3, hits give low values 0.988 | S. cerevisiae deletion strains, locus YOR136W, strain idh2, hits give low values 1 | S. cerevisiae deletion strains, locus YOR144C, strain elg1, hits give low values 0.992 | S. cerevisiae deletion strains, locus YOR184W, strain ser1, hits give low values 1.01 | S. cerevisiae deletion strains, locus YOR231W, strain MKK1, hits give low values 0.992 | S. cerevisiae deletion strains, locus YOR265W, strain rbl2, hits give low values 0.998 | S. cerevisiae deletion strains, locus YOR270C, strain vph1, hits give low values 1.04 | S. cerevisiae deletion strains, locus YOR290C, strain snf2, hits give low values 0.996 | S. cerevisiae deletion strains, locus YOR316C, strain cot1, hits give low values 0.998 | S. cerevisiae deletion strains, locus YPL051W, strain arl3, hits give low values 0.992 | S. cerevisiae deletion strains, locus YPL055C, strain LGE1, hits give low values 1 | S. cerevisiae deletion strains, locus YPL078C, strain atp4, hits give low values 0.98 | S. cerevisiae deletion strains, locus YPL106C, strain sse1, hits give low values 0.974 | S. cerevisiae deletion strains, locus YPL240C, strain hsp82, hits give low values 0.99 | S. cerevisiae deletion strains, locus YPL241C, strain CIN2, hits give low values 0.996 | S. cerevisiae deletion strains, locus YPL256C, strain CLN2, hits give low values 1.02 | S. cerevisiae deletion strains, locus YPR119W, strain clb2, hits give low values 0.994 | S. cerevisiae deletion strains, locus YPR141C, strain kar3, hits give low values 0.966 | S. cerevisiae deletion strains, locus YPR163C, strain tif3, hits give low values 0.976 | S. cerevisiae deletion strains, locus YPR167C, strain met16, hits give low values 0.989 | S. cerevisiae deletion strains, strain wtn01, hits give low values 0.997 | S. cerevisiae strains, strain wild type, hits give low values 0.995

— PubChem BioAssay AID1159580 (chemical genetic matrix, 2015)
